Screens from PubChem BioAssay.
Tgondii IFNg = T. gondii growth inhibition with IFN-gamma, primary screen, cell-based; Toxoplasma gondii growth in IFN-gamma-treated host cells; stronger effect = lower value; activity change, negative = inhibition, % (concentration not given with the values); 69,000 tested, 3.8% active; AID 1259416, 2018; in the data active = activity change below about -70%, passing the limit was not always enough;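 note: host cells are HeLa cells infected with Toxoplasma gondii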
Numbers stand for hits; ! = not active in a repeat. The full list was thinned out, with hits kept by preference.

O=C(Nc1ccc2c(c1)OCCO2)c1c(O)c2cccnc2n(Cc2ccccc2)c1=O was read as Tgondii IFNg inactive.
`C[C@]12[C@H](O)CC3C(CC[C@@H]4C[C@@H](O)CC[C@]34C)[C@@]1(O)CC[C@@H]2C1=CC(=O)OC1` (stereo not given in full) gave Tgondii IFNg -79.
`COc1cc2c(cc1OC)[C@@H]1C(=O)c3ccc(OC)c(CC=C(C)C)c3O[C@@H]1CO2` gave Tgondii IFNg inactive.
For Cc1cccc(NC(=O)c2cc3cccnc3n(Cc3ccc(Cl)cc3)c2=O)c1 the results were Tgondii IFNg inactive.
Cc1ccc(CN2C[C@H]3COC[C@@]3(COCc3cccnc3)C2)o1 was read as Tgondii IFNg inactive.
`O=C(NCCC1=CCCCC1)c1cc2cccnc2n(Cc2ccc(Cl)cc2)c1=O` gave Tgondii IFNg inactive.
Screening COc1ccc2c(c1)C1(CCN(C(=O)C3(c4ccccc4)CCCC3)CC1)CC2CC(=O)O (stereo not given) returned Tgondii IFNg inactive.
`COc1ncccc1-c1ccc2c(c1)CNCC2` gave Tgondii IFNg inactive.
COc1ccc(CN2CC3(CCN(c4ncccn4)C3)C2)cc1 was read as Tgondii IFNg inactive.
Clc1ccc(COC(Cn2ccnc2)c2ccc(Cl)cc2Cl)cc1 (stereo not given) was read as Tgondii IFNg -75!.
Screening C=CCN1CCO[C@@H]2[C@@H](Oc3ccccn3)CC[C@H]21 returned Tgondii IFNg inactive.
Screening CN1CCc2c(CNC(=O)c3nccn3C)cncc2C1 returned Tgondii IFNg inactive.
`Cc1nc2c(c(=O)[nH]1)CC1CCC(C2)N1C(=O)C(C)n1nc(C(F)F)cc1C` (stereo not given) gave Tgondii IFNg inactive.
Screening O=C1CCC[C@@H]2[C@@H]3CCCN4CCC[C@H](CN12)[C@@H]34 returned Tgondii IFNg inactive.
Screening O=C(Nc1ccc2c(c1)OCO2)c1c(O)c2cccnc2n(Cc2ccccc2)c1=O returned Tgondii IFNg inactive.
Cc1cnc(N2CCCC3(CCCN3Cc3cccnc3)C2)nc1 (stereo not given) was read as Tgondii IFNg inactive.
For COc1ccc2c(c1)C1(CCN(C(=O)c3cccc4[nH]ccc34)CC1)CC2CC(=O)O (stereo not given) the results were Tgondii IFNg inactive.
For Fc1cnc(N2CCC3(CC2)CNCc2ccccc23)nc1 the results were Tgondii IFNg -84.2.
For O=C(NCCc1c[nH]c2ccccc12)c1cc2cccnc2n(Cc2ccc(F)cc2)c1=O the results were Tgondii IFNg inactive.
`CCn1nc(C)c(NC(=O)CN2C[C@H]3C[C@@H](C2)c2cccc(=O)n2C3)c1C` gave Tgondii IFNg inactive.
For CC[C@@H]1[C@@H](C)O[C@@](O)([C@@H](C)[C@H](O)[C@H](C)[C@H]2OC(=O)/C=C/C=C/[C@H](C)[C@H]([C@@H](C)[C@@H](O)[C@H](C)[C@@]3(O)C[C@@H](O[C@H]4C[C@H](O)[C@H](O)[C@H](C)O4)[C@H](CC)[C@@H](C)O3)OC(=O)/C=C/C=C/[C@H]2C)C[C@H]1O[C@H]1C[C@H](O)[C@H](O)[C@H](C)O1 the results were Tgondii IFNg -75.
Screening Oc1ccc(CN2CCN(Cc3cccc(F)c3)CC2)c(Cl)c1 returned Tgondii IFNg inactive.
CC(C)N(C)Cc1cncc2c1CCN(c1ccccn1)C2 was read as Tgondii IFNg inactive.
For CCc1ccccc1NC(=O)c1cc2cccnc2n(Cc2ccccc2)c1=O the results were Tgondii IFNg inactive.
`Cc1ccc(NC(=O)c2c(O)c3cccnc3n(Cc3ccccc3)c2=O)c(F)c1` gave Tgondii IFNg inactive.
Cc1nn(CCNC(C)Cn2ccnc2)c(C)c1Cl (stereo not given) was read as Tgondii IFNg inactive.
`CC(C)CN1CCC2(CC1)C(=O)Nc1ccc(C(=O)NC3CC3)cc12` gave Tgondii IFNg inactive.
For Cc1cc(C)cc(CN2CC3CNC(C3)C2)c1 (stereo not given) the results were Tgondii IFNg inactive.
Screening CN(C)CCN1C(=O)CC[C@@H]2[C@@H]1CCN2Cc1ccccn1 returned Tgondii IFNg inactive.
`O=C(Nc1cccc(F)c1)c1c(O)c2cccnc2n(Cc2ccccc2)c1=O` gave Tgondii IFNg inactive.
Screening COc1cc2c(cc1OC)[C@@H]1C(=O)c3ccc4c(c3O[C@@H]1CO2)CC(C(C)C)O4 (stereo not given in full) returned Tgondii IFNg -82.
Screening CCNC(=O)[C@H]1O[C@@H](n2cnc3c(N)ncnc32)[C@H](O)[C@@H]1O returned Tgondii IFNg inactive.
`CN1CC2(CCN(Cc3ccccn3)CC2)CC1COCC1CC1` (stereo not given) gave Tgondii IFNg inactive.
For CCN1CCC2(CCCN(c3nncs3)C2)C1 (stereo not given) the results were Tgondii IFNg inactive.
CCN1CCc2c(CNC(=O)c3nccn3C)cncc2C1 was read as Tgondii IFNg inactive.
For C[C@]12CC[C@H](O)C[C@H]1CC[C@@H]1[C@@H]2C[C@@H](O)[C@]2(C)[C@@H](C3=CC(=O)OC3)CC[C@]12O the results were Tgondii IFNg -87.
CC(Cc1ccccn1)N(C)Cc1ccsc1 (stereo not given) was read as Tgondii IFNg inactive.
`Cc1cc(Br)ccc1NC(=O)c1cc2cccnc2n(Cc2ccc(F)cc2)c1=O` gave Tgondii IFNg inactive.
For Nc1cncc(-c2cccc3c2CCNC3)c1 the results were Tgondii IFNg inactive.
For COCCN1CCN(Cc2ccncc2)c2ncccc2C1 the results were Tgondii IFNg inactive.
`Fc1cc(F)c2c(c1)[C@H]1C=CC[C@H]1C(c1cccnc1)N2` (stereo not given in full) gave Tgondii IFNg -73.8.
For Clc1ccc(CSC(Cn2ccnc2)c2ccc(Cl)cc2Cl)cc1 (stereo not given) the results were Tgondii IFNg -84.
For C=CCN1CCN(c2ncc(F)cn2)Cc2ccc(C)nc21 the results were Tgondii IFNg inactive.
NC(=O)c1cn(C2OC(CO)[C@H](O)[C@@H]2O)c2ncnc(N)c12 (stereo not given in full) was read as Tgondii IFNg -83.
Screening O=C(NC1CC2(CCN(Cc3ccccn3)C2)C1)c1cnccn1 (stereo not given) returned Tgondii IFNg inactive.
O=C(NCc1ccc2c(c1)OCO2)c1c(O)c2cccnc2n(Cc2ccccc2)c1=O was read as Tgondii IFNg -77.
`CC(=O)[C@H]1CC[C@H]2[C@@H]3CC[C@H]4C[C@H](O)CC[C@]4(C)[C@H]3C(=O)C[C@]12C` gave Tgondii IFNg inactive.
C[C@]12CCC3[C@@H](CC[C@@H]4C[C@H](O)CC[C@]34C)[C@@H]1CCC2=O (stereo not given in full) was read as Tgondii IFNg inactive.
Screening Cc1nnc2ccc(-c3cccc(C(F)(F)F)c3)nn12 returned Tgondii IFNg -80.
Screening Cc1cccc(CNC(=O)c2c(O)c3cccnc3n(Cc3ccccc3)c2=O)c1 returned Tgondii IFNg -119.
For CN(C(=O)[C@@H](N)Cc1cnc[nH]1)C1Cc2ccccc2C1 the results were Tgondii IFNg inactive.
COc1ccc2c(c1)C1(CCN(C(=O)c3nn(C)c4ccccc34)CC1)CC2CC(=O)O (stereo not given) was read as Tgondii IFNg -74.
